In PubChem BioAssay (NCATS):
Results filed as inconclusive are left out. Active and inactive are the calls of the source. Calls come from the whole dose curve; as a rule, active = well fitted curve in the direction sought with a large enough effect; inconclusive = small, poorly fitted or top-dose-only effect, or another doubt; inactive = no such curve, though single readings can be large; an effect the other way counts as inactive or inconclusive. Where a SMILES comes first, the peptide text is derived from it.

Key:
[1] = target: Calcium and integrin-binding protein 1 (Homo sapiens) (UniProt Q99828); test: Primary qHTS for Identification of Calcium Integrin Binding Protein 1 (CIB1) Competitor (AID 1508620);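 note: GST tagged CIB1 binding a fluorescein labelled alphaIIb integrin peptide tracer; top concentration of the series differs between compounds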
Sequence of Calcium and integrin-binding protein 1 (Homo sapiens) (Q99828 whole entry, looked up): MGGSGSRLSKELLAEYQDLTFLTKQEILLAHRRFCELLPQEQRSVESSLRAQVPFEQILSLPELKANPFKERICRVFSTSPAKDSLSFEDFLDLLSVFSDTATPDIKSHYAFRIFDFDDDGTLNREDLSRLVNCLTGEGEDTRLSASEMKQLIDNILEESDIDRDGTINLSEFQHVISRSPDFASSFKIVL
Method in brief: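 CIB1-GST (1 uM final) and compound incubated 15 min at room temperature before adding FITC-alphaIIb peptide tracer (100 nM final). Competition for binding read by fluorescence polarization (ex 480, em 540) after another 15 min at room temperature.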

[2] = Primary qHTS for inhibitors of nuclear receptor binding SET domain protein 2 (NSD2) in an isogenic RCH-ACV NSD2 p.E1099K mutant (9B) (AID 1645876); note: nearly all actives have a fitted effect of over 70% in size
[3] = Primary qHTS for inhibitors of nuclear receptor binding SET domain protein 2 (NSD2) in an RCH-ACV wild type WT cells (2C) (AID 1645877); note: nearly all actives have a fitted effect of over 70% in size
% is set by controls: 0 for no effect and ±100 for the full control effect.

CC(=O)NC(Cc1ccccc1)C(=O)NC(C(=O)O)C(C)C (stereo not drawn) (Ac-Phe-Val-OH; configuration not given here)
inactive: Potency [1] | Potency [2] | Potency [3]

C/C=C/C=C/[C@@H]1O[C@](O)([C@H](CC)C(=O)NC/C=C/C=C(\C)[C@@H](OC)[C@@H](C)[C@@H]2O[C@H](/C=C/C=C/C=C(\C)C(=O)c3c(O)ccn(C)c3=O)[C@H](O)[C@@H]2O)[C@H](O)[C@H](O)C1(C)C
inactive: Potency [1] | outcome [2] inactive [at 9.23 µM] | outcome [3] inactive [at 9.23 µM]

C/C=C(\C)C(=O)OC[C@H]1O[C@@H](O[C@H]2[C@@H](O[C@H]3O[C@H](COC(=O)/C(C)=C/C)[C@@H](O)[C@H](O)[C@H]3O[C@@H]3O[C@H](COC(=O)/C(C)=C/C)[C@@H](O)[C@H](OC(=O)/C(C)=C/C)[C@H]3O)O[C@H](COC(=O)/C(C)=C/C)[C@@H](O)[C@@H]2O)[C@H](O)[C@@H](O)[C@@H]1O
inactive: Potency [1] | activity change, negative = viability loss [2] -1.81% [at 9.23 µM] | activity change, negative = cell killing [3] -6.87% [at 9.23 µM]

C=C[C@H]1[C@H](O[C@@H]2O[C@H](CO)[C@@H](O)[C@H](O)[C@H]2O)OC=C(C(=O)OC)[C@H]1CC=O
inactive: Potency [1] | Potency [2] | Potency [3]

C=C(COC(=O)C(C)C)C1Oc2cc(C(C)=O)ccc2C1OC(=O)C(C)C (stereo unspecified)
inactive: Potency [1] | Potency [2] | Potency [3]

COc1ccc(/C=C/C(N)=O)cc1OC
inactive: Potency [1] | Potency [2] | Potency [3]

CC1(C)[C@@H]2CC=C(CO[C@@H]3O[C@H](CO[C@@H]4OC[C@H](O)[C@H](O)[C@H]4O)[C@@H](O)[C@H](O)[C@H]3O)[C@H]1C2
inactive: Potency [1] | Potency [2] | Potency [3]
